This assay has as its system Trichoderma virens ATCC 9645. Briefly: growth yield (OD600) relative to untreated control; higher = less growth inhibition. The conditions noted are these: compound concentration: 100 uM. A digest of the protocol: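 Trichoderma virens ATCC 9645 spores from 7-day potato dextrose agar plates were suspended in potato dextrose broth at 15,000 spores ml^−1. Aliquots of 100 μl with library compounds at 100 μM final, with or without a co-applied biocide at 200 ng ml^−1, were grown in 96-well plates at 30 °C. OD600 was read at 40 h and 72 h on a BioTek EL800. Growth is expressed relative to the control without either agent, as means of duplicate screens.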

Counter-ions that a name gives are not always drawn. ± gives the standard error. The whole screen tested about 1,300 compounds, of which about 75 (6%) showed an effect of 50% or more. The full list was thinned out, with strong results kept by preference.

Consider `CC(=O)[C@H]1CC[C@H]2[C@@H]3C=CC4=CC(=O)CC[C@@]4(C)[C@@H]3CC[C@]12C` [Dydrogesterone], for which the growth yield runs as follows: (40 h) 78.3 ± 1.1%; (72 h) 79.9 ± 2.1%.

`CC(C(=O)O)c1ccc2c(c1)[nH]c1ccc(Cl)cc12` (stereo not drawn) [Carprofen]: the growth yield was 40.7 ± 15% (40 h) and 88.9 ± 8% (72 h).

As for `CN(Cc1ccc(C(C)(C)C)cc1)Cc1cccc2ccccc12` [Butenafine Hydrochloride], the growth yield reads like this: (40 h) 2.06 ± 1.4%; (72 h) 1.99 ± 1.1%.

As to `Clc1ccc2c(c1)CCc1cccnc1C2=C1CCNCC1` [Desloratadine], the growth yield amounted to 106 ± 6.8% (40 h) and 105 ± 4.8% (72 h).

On to `OC(Cn1cncn1)(Cn1cncn1)c1ccc(F)cc1F` [Fluconazole], for which the growth yield is, setting by setting: (40 h) 55.1 ± 1.8%; (72 h) 61.14 ± 0.52%.

Regarding `CN(C)CCOC(=O)COc1ccc(Cl)cc1` [Meclofenoxate hydrochloride], the growth yield came to 95.1 ± 2.1% (40 h) and 92.1 ± 3.6% (72 h).

As to `OCCN1CCN(CCCN2c3ccccc3C=Cc3ccccc32)CC1` [Opipramol dihydrochloride], the growth yield worked out at 91.3 ± 1.1% (40 h) and 98.1 ± 1.4% (72 h).

On to `CC(C)NC(=N)NC(=N)Nc1ccc(Cl)cc1` [Proguanil hydrochloride], for which the growth yield is, setting by setting: (40 h) 110 ± 13%; (72 h) 109 ± 9%.

As to `COc1cc(C(=O)NCc2ccc(OCCN(C)C)cc2)cc(OC)c1OC` [Trimethobenzamide hydrochloride], the growth yield reads like this: (40 h) 103 ± 2.4%; (72 h) 97.75 ± 0.21%.

As for `CCN[C@H]1C[C@H](C)S(=O)(=O)c2sc(S(N)(=O)=O)cc21` [Dorzolamide hydrochloride], the growth yield by setting is: (40 h) 99.3 ± 5.6%; (72 h) 92.7 ± 6.7%.

In the case of `Nc1c2ccccc2nc2ccccc12` [Aminacrine], the growth yield was determined as 98.64 ± 0.48% (40 h) and 96.9 ± 2.9% (72 h).

Regarding `CC(C(=O)O)c1cccc(Oc2ccccc2)c1` (stereo not drawn) [Fenoprofen calcium salt dihydrate], the growth yield reads like this: (40 h) 97.5 ± 10%; (72 h) 97.7 ± 13%.

Take `CCCCCOC(=O)Nc1nc(=O)n([C@@H]2O[C@H](C)[C@@H](O)[C@H]2O)cc1F` [Capecitabine]: the growth yield reads like this: (40 h) 105.2 ± 0.64%; (72 h) 103.2 ± 0.84%.

For the molecule `CCN(CC)CCNc1ccc(CO)c2sc3ccccc3c(=O)c12` [Hycanthone], the growth yield runs as follows: (40 h) 118 ± 4.1%; (72 h) 114.7 ± 0.63%.

`O=C(O[C@@H]1C[C@@H]2C[C@H]3C[C@H](C1)N2CC3=O)c1c[nH]c2ccccc12` [Dolasetron mesilate]: the growth yield (40 h) worked out at 106 ± 3.3% and the growth yield (72 h) turned out to be 104 ± 1.9%.

Take `CN(C)CCOC(c1ccc(Cl)cc1)c1ccccn1` (stereo not drawn) [Carbinoxamine maleate salt]: the growth yield is, setting by setting: (40 h) 97.7 ± 4.3%; (72 h) 97.8 ± 2.6%.

Regarding `CCSc1ccc2c(c1)N(CCCN1CCN(C)CC1)c1ccccc1S2` [Thiethylperazine dimalate], the growth yield (40 h) amounted to 3.02 ± 0.16% and the growth yield (72 h) was determined as 2.73 ± 0.42%.

With `Clc1ccc(CO/N=C(\Cn2ccnc2)c2ccc(Cl)cc2Cl)c(Cl)c1` [Oxiconazole Nitrate], the growth yield was 1.59 ± 1.6% (40 h) and 0.839 ± 0.84% (72 h).

`COc1ccc(-c2cc(=S)ss2)cc1` [Anethole-trithione]: the growth yield is 76.4 ± 9.1% (40 h) and 77.5 ± 7.2% (72 h).

`CCC(=O)OCC(=O)[C@@]1(OC(=O)CC)[C@H](C)C[C@H]2[C@H]3[C@H]([C@@H](O)C[C@@]21C)[C@@]1(C)C=CC(=O)C=C1C[C@H]3Cl` [Alclometasone dipropionate]: the growth yield (40 h) is 101 ± 4% and the growth yield (72 h) is 97.7 ± 1.7%.

Take `N[C@@H]1CCCCN(c2c(F)cc3c(=O)c(C(=O)O)cn(C4CC4)c3c2Cl)C1` [Besifloxacin hydrochloride]: the growth yield reads like this: (40 h) 93.4 ± 6.3%; (72 h) 91.6 ± 8.3%.

Turning to `CCN(CC)C(=S)SSC(=S)N(CC)CC` [Disulfiram], the growth yield (40 h) was 27.2 ± 17% and the growth yield (72 h) was found to be 67.8 ± 12%.

`CN(C)CCCSC(=N)N` [Dimaprit dihydrochloride]: the growth yield by setting is: (40 h) 102 ± 3.3%; (72 h) 99.5 ± 3.2%.

As for `COc1ccccc1O` [Guaiacol], the growth yield (40 h) is 103.9 ± 0.95% and the growth yield (72 h) was determined as 102.7 ± 0.32%.

For `COc1c2occc2c(OC)c2c(=O)cc(C)oc12` [Khellin], the growth yield amounted to 97.7 ± 1.8% (40 h) and 95.1 ± 5.1% (72 h).

With `CC(COc1ccccc1)N(CCCl)Cc1ccccc1` (stereo not drawn) [Phenoxybenzamine hydrochloride], the growth yield reads like this: (40 h) 104 ± 4.6%; (72 h) 103 ± 4.2%.

`Cc1scc2c1N(C(=O)CN1CCN(C)CC1)c1ccccc1NC2=O` [Telenzepine dihydrochloride]: the growth yield amounted to 99.75 ± 0.32% (40 h) and 103 ± 1.1% (72 h).

With `Cc1cc(/C=C/c2ccc3cc(N(C)C)ccc3[n+]2C)c(C)n1-c1ccccc1` [Pyrvinium pamoate], the growth yield reads like this: (40 h) 124 ± 20%; (72 h) 114 ± 12%.

Regarding `CCOC(=O)O[C@]1(C(=O)COC(=O)CC)CC[C@H]2[C@@H]3CCC4=CC(=O)C=C[C@]4(C)[C@H]3[C@@H](O)C[C@@]21C` [Prednicarbate], the growth yield (40 h) stood at 118 ± 3% and the growth yield (72 h) turned out to be 114 ± 2.8%.

For `Oc1c(Cl)cc(Cl)c(Cl)c1Cc1c(O)c(Cl)cc(Cl)c1Cl` [Hexachlorophene], the growth yield runs as follows: (40 h) 25.3 ± 2.1%; (72 h) 98.9 ± 5.8%.

Consider `CC(=O)N(CC(O)CO)c1c(I)c(C(=O)NCC(O)CO)c(I)c(C(=O)NCC(O)CO)c1I` (stereo not drawn) [Iohexol], for which the growth yield reads like this: (40 h) 103 ± 1.3%; (72 h) 106 ± 1.1%.

As for `CN1CCC(=C2c3ccccc3CCc3cccnc32)CC1` [Azatadine maleate], the growth yield amounted to 107 ± 7.9% (40 h) and 104 ± 4.2% (72 h).

In the case of `CCCCOc1ccc(C(=O)CCN2CCCCC2)cc1` [Dyclonine hydrochloride], the growth yield is, setting by setting: (40 h) 93.6 ± 3%; (72 h) 98.7 ± 1.6%.

`CCOC(=O)O[C@]1(C(=O)OCCl)CC[C@H]2[C@@H]3CCC4=CC(=O)C=C[C@]4(C)[C@H]3[C@@H](O)C[C@@]21C` [Loteprednol etabonate]: the growth yield is, setting by setting: (40 h) 97.7 ± 3.6%; (72 h) 97.4 ± 3.5%.

For the origin of these results see the supplement of paper PMC8007513.
